Shown are actives, neighbours in structure and some others; about 3.5% of the full set was active somewhere.
GPR151 activ = human GPR151 activation | Q8TDV0 | PathHunter beta-arrestin GPR151 cells, luminescence | activation, % at 11.2 µM | hit rate 1% among 650,000 | AID 1508602; in the data active means activation above about 4.9%;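 further: 0% = median of compound wells and 100% = cells with positive control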
Target sequence (Q8TDV0 whole entry, looked up): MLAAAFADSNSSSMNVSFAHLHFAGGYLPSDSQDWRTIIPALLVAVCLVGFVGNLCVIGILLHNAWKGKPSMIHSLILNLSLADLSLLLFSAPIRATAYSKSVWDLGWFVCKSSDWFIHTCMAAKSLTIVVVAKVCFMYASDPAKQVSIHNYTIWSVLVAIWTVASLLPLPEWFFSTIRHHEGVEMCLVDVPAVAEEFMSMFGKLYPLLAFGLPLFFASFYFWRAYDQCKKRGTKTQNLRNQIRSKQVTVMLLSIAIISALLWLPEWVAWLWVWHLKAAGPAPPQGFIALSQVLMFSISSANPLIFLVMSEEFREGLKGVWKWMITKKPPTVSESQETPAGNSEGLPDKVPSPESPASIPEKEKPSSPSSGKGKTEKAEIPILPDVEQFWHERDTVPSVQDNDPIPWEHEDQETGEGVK
MITF inh = human MITF inhibition, primary screen. O75030. AlphaScreen MITF homodimerization, bead proximity signal. inhibition, % at 2.6 µM. hit rate 0.91% among 650,000. AID 1259374; in the data active means inhibition above about 50%;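 further: 0% = vehicle wells with protein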
TEAD-YAP block = TEAD-YAP interaction inhibition; hit rate 1.4% among 640,000; HEK-TIYL cells, TEAD-Gal4/YAP UAS-luciferase luminescence; inhibition, % at 9.12 µM; AID 1259422; in the data active means inhibition above about 32%;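 further: 0% = median of test compound wells and 100% = reference inhibitor wells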
FBW7 activator = human FBW7 E3 ligase activation, primary screen; Q969H0; normalized activity (activation), % at 26.1 µM; hit rate 0.13% among 650,000; AlphaScreen FBW7–phospho-cyclin E peptide binding, activator screen; in the data active means normalized activity above about 1.9%;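 further: purified mutant Fbw7 with reduced substrate affinity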
GPR151 conf act = human GPR151 activation, confirmation screen; shares compounds with GPR151 activ; GPR151 PathHunter beta-arrestin cells, luminescence, 90 min; % of EA-reagent control over plate median; activation, % at 11.2 µM; 6,700 tested, under 10 active;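 active means mean percent activation across replicates above the confirmation screen cutoff of 4.91%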
GPR119 counter = GPR119 activation, counter-screen for GPR151 activators; shares compounds with GPR151 activ; GPR119 PathHunter beta-arrestin cells, luminescence, 90 min; 0 = compound-well median, 100 = enzyme-acceptor control; activation, % at 11.2 µM; hit rate 0.3% among 6,700;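 active means mean percent activation in the counterscreen above 29.09%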;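 further: counterscreen on off-target GPR119 to flag nonselective hits from the GPR151 activator screen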
Active calls of the source: *; x = not tested or not shown; ! = not active in a repeat.

SMILES	GPR151 activ	MITF inh	TEAD-YAP block	FBW7 activator	GPR151 conf act	GPR119 counter
O=[N+]([O-])N=C1NCN(C2CCN(Cc3ccccc3)CC2)CN1	5.5*	-3	-10	0	1	1
CCN(CC)c1ccc(/C=C\[N+](=O)[O-])c(C)c1	6.7*	-10	7	0	1	18
CCOc1ccc(CN2CCN(CCO)CC2)cc1	2	42	-3	0	x	x
COc1ccc(C(=O)C2CCCN(C)C2)c(OC)c1 (stereo unspecified)	5.0*	35	3	0	0	-10
CCOc1ccc(-n2c(/C=C/c3ccccc3)nc3ccccc3c2=O)cc1	6.9*	-4	13	0	0	-6
O=c1cccc2n1CC1CC2CN(Cc2ccc(Cl)cc2)C1 (stereo unspecified)	3	-1	3	0	x	x
CC(C)N1CCN(Cc2ccc(Br)cc2)CC1	1	26	-3	0	x	x
Fc1ccc(CN2CCN(c3ccccc3F)CC2)cc1	1	31	-4	0	x	x
CC(Cc1cccc(C(F)(F)F)c1)NCCCc1ccccc1 (stereo unspecified)	9.1*	-9	x	0	0	-5
CCc1ccccc1NC(=O)CCc1nc(C2=CCN(C)CC2)no1	0	3	-1	0	x	x
CN1CCN(Cc2ccc3c(c2)OCO3)CC1	-1	35	3	0	x	x
COc1cc(C=C2C(=O)NC(=S)NC2=O)ccc1OC(=O)c1ccc(C)cc1	6.6*	13	1	0	-1	2
CC1O[C@@H](OC2C[C@@H](O)[C@]3(CO)[C@H]4[C@H](O)C[C@]5(C)C(C6=CC(=O)OC6)CC[C@]5(O)[C@@H]4CC[C@]3(O)C2)C(O)[C@@H](O)[C@H]1O (stereo partly specified)	0	-1	x	0	x	x
O=c1oc2ccccc2c(O)c1C(c1ccc2c(c1)OCO2)c1c(O)c2ccccc2oc1=O	15*	-10	-7	0	0	4
COc1cccc(CCNCc2cc(F)ccc2F)c1	0	40	9	0	x	x
C=CCN1C(=O)C2(C(C#N)=C(N)OC(CC(=O)OCC)=C2C(=O)OCC)c2ccccc21 (stereo unspecified)	0	11	6	0	x	x
N#CCN1CCC(O)(c2cccnc2)CC1	1	3	-3	0	x	x
CCCCOC(=O)C1=C(N)OC(C)=C(C(=O)OCCOC)C12C(=O)Nc1ccccc12 (stereo unspecified)	5.3*	1	7	0	0	2
CC1=C(C(=O)OC(C)C)C2(C(=O)Nc3ccc(Br)cc32)C(C#N)=C(N)O1 (stereo unspecified)	14*	19	5	0	0	-6
CCOc1ccccc1N1CCN(Cc2cccnc2)CC1	5.5*	40	5	0	0	11
CC(=O)NC1(c2ccccc2)CC(C)N(C)CC1C (stereo unspecified)	5.0*	-27	7	0	0	7
CCOC(=O)C1C2NC(=S)N(c3c(C)cccc3C)C1(C)Oc1c(Cl)cc(Cl)cc12 (stereo unspecified)	2	-1	-14	0	x	x
COc1ccc(-c2noc(CN3CC=C(c4ccc(F)cc4)CC3)n2)cc1	1	-5	10	0	x	x
C=CCN1C(=O)/C(=C/c2ccc(Cl)cc2Cl)C(=O)NC1=S	9.1*	9	4	0	-1	-8
CCOc1ccc(CC2C(=O)N(C)C(=O)N(C)C2=O)cc1	0	14	2	0	x	x
SMILES	GPR151 activ	MITF inh	TEAD-YAP block	FBW7 activator	GPR151 conf act	GPR119 counter
Cc1nn(Cc2ccccc2)c(Cl)c1C(=O)NC1CCCCCC1	7.4*	x	x	x	-1	-10
COc1cccc([C@H](C)NC(=O)c2cn(CCN3CCCC3)c3cc(-c4cn[nH]c4)ccc23)c1	11*	16	-3	0	0	1
CC[n+]1c(/C=C/C=C2\N(C)c3ccccc3C2(C)C)n(-c2ccccc2)c2ccc(C)cc21	11*	-8	91*	0	3	39*
O=[N+]([O-])c1ccc(N2CCNCC2)cc1NCCO	0	3	-25	0	x	x
C[C@H]1C/C=C/[C@H]2[C@@H]3O[C@]3(C)[C@@H](C)[C@H]3[C@H](Cc4ccccc4)NC(=O)[C@]32OC(=O)O/C=C/[C@](C)(O)C1=O	11*	12	-2	0	0	-5
O=C1CC(c2cnc[nH]2)C2(CCCCC2)O1 (stereo unspecified)	7.9*	2	-6	0	-1	-5
CCN1CC2(COC)CC[C@H](O)C34C5C[C@@H]6C(OC)C[C@@](O)(C5[C@H]6OC(C)=O)[C@@H](CC23)[C@@H]14 (stereo partly specified)	5.4*	-1	3	0	0	8
COc1ccc(-c2c(C)c3cc(OC(=O)N(C)C)ccc3oc2=O)cc1OC	2	4	5	0	x	x
CN1CCN(CCC(=O)OC2CC3CCC(C2)N3C)CC1 (stereo unspecified)	1	9	4	0	x	x
COc1ccc(C(=O)C2CCCN(Cc3cnc(C)[nH]3)C2)c(OC)c1 (stereo unspecified)	2	-4	1	0	x	x
CC(Cc1cccnc1)NCc1c(C(=O)N2CCCCCCC2)nc2ccc(Cl)cn12 (stereo unspecified)	5.0*	-5	-10	0	0	-2
CN1CC=C(c2noc(CCC(=O)N3CCN(c4ncccn4)CC3)n2)CC1	-1	17	-9	1	x	x
CCOc1cccc(CN2CCN(Cc3ccccc3)CC2)c1O	0	5	-4	0	x	x
Cc1nn(Cc2ccccc2)c(C)c1C=O	5.1*	-2	-9	0	0	-1
CCOC(=O)c1c(CN2CCCCC2)n(Cc2ccccc2)c2cc(Br)c(O)cc12	5.0*	-6	-8	0	1	15
COc1cc(Br)c(CN2CCN(CCO)CC2)cc1OC	-1	16	-5	0	x	x
CCc1c(C)nc(N)nc1N1N=C1SCC(N)=O	9.5*	14	-5	1	-1	-8
COc1ccc2[nH]cc(CCN=C(N)N=C(N)N)c2c1	-1	20	0	0	x	x
O=C1Nc2ccc(Cl)cc2C(c2ccccc2Cl)=NC1O (stereo unspecified)	6.8*	6	-18	0	1	-5
C=CCOC(=O)C1=C(C)OC(N)=C(C(=O)OCc2ccccc2)C12C(=O)Nc1ccccc12 (stereo unspecified)	6.3*	20	8	0	1	3
CCOC(=O)N1CCN(CC(=O)Nc2ccc(Br)cc2C(=O)c2ccccc2Br)CC1	-1	-1	-5	0	x	x
